Results as given in PubChem BioAssay (NCI).
The panel holds about 79,000 compounds, 15% with a hit somewhere; the sample as a whole holds those more often. Calls of active or inactive are those of the source. Cut-off read from the data, not from the text of the source: active = growth inhibition above about 70%; inactive = the rest.

Legend:
[1] = NCI Yeast Anticancer Drug Screen. Data for the mec2-1 strain (AID 157); details: S. cerevisiae mec2-1 strain, hits give high values
Method in brief: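 Each compound was tested on mec2-1 yeast, a strain altered in DNA damage repair or cell cycle control. Growth inhibition is reported relative to vehicle.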

[2] = NCI Yeast Anticancer Drug Screen. Data for the rad14 strain (AID 159);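 note: 0% = growth of vehicle-treated control cultures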; details: S. cerevisiae rad14 strain growth inhibition, hits give high values
Method in brief: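 Growth inhibition vs vehicle controls; genetically altered yeast strain (DNA damage repair defect) treated with test compounds.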

[3] = NCI Yeast Anticancer Drug Screen. Data for the sgs1 mgt1 strain (AID 161);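 note: 0% = growth of cultures given vehicle only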; details: S. cerevisiae sgs1 mgt1 strain, hits give high values
Method in brief: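 Inhibition of yeast growth, normalised to vehicle-treated controls, is reported for a strain bearing genetic alterations in DNA damage repair.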

[4] = NCI Yeast Anticancer Drug Screen. Data for the CLN2oe strain (AID 163);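 note: 0% = growth of vehicle-only control cultures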; details: S. cerevisiae CLN2oe strain, hits give high values
Method in brief: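 First, the altered yeast strain was treated with each compound; second, its growth was measured; finally, inhibition was derived by comparison with vehicle controls.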

[5] = NCI Yeast Anticancer Drug Screen. Data for the cln2 rad14 strain (AID 165);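 note: 0% = growth equal to vehicle treated cultures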; details: S. cerevisiae cln2 rad14 strain, hits give high values
Method in brief: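 Test compounds were added to cln2 rad14 yeast cultures; inhibition of growth was then determined by comparison with vehicle treatment.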

[6] = NCI Yeast Anticancer Drug Screen. Data for the bub3 strain (AID 167); details: S. cerevisiae bub3 mutant strain, hits give high values
Method in brief: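 Readout: yeast growth inhibition, expressed relative to vehicle-only wells. The test organism is a mutant strain from a panel with lesions in DNA repair or checkpoint genes.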

[7] = NCI Yeast Anticancer Drug Screen. Data for the wt2 strain (AID 169);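 note: 0% = growth of vehicle-treated yeast cultures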; details: S. cerevisiae wt2 strain growth inhibition, hits give high values
Method in brief: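 The panel's yeast strains carry defined changes in DNA repair or cell cycle genes. Each strain is grown with compound, and growth loss is scored relative to vehicle.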

[8] = NCI Yeast Anticancer Drug Screen. Data for the mlh1 strain (AID 171);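 note: 0% = growth of vehicle-treated control cultures of the same strain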; details: S. cerevisiae mlh1 strain growth inhibition, hits give high values
Method in brief: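 Inhibition values reflect reduced yeast growth in the presence of compound, referenced to vehicle controls, using a strain chosen for its alteration in DNA repair or cell cycle control.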

[9] = NCI Yeast Anticancer Drug Screen. Data for the sgs1 strain (AID 173);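 note: 0% = growth of vehicle-only control cultures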; details: S. cerevisiae sgs1 mutant, hits give high values
Method in brief: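 Vehicle-treated cultures served as reference for growth inhibition of a yeast strain altered in DNA damage repair or cell cycle control after compound exposure.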

[10] = NCI Yeast Anticancer Drug Screen. Data for the mlh1 rad18 strain (AID 175); details: S. cerevisiae mlh1 rad18 strain growth inhibition, hits give high values
Method in brief: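 Inhibition values reflect reduced growth of mutant yeast versus vehicle-treated controls following compound exposure; the mutations affect DNA damage repair.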

[11] = NCI Yeast Anticancer Drug Screen. Data for the rad18 strain (AID 177); details: S. cerevisiae rad18 mutant growth inhibition, hits give high values
Method in brief: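 Steps: expose repair-mutant yeast to compound; measure growth; express as inhibition relative to vehicle control.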

[12] = NCI Yeast Anticancer Drug Screen. Data for the rad52 strain (AID 147);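 note: 0% = growth of vehicle-treated control cultures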; details: S. cerevisiae rad52 mutant growth inhibition, hits give high values
Method in brief: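 Inhibition of yeast growth, referenced to vehicle controls, was the measured output for a strain with defective DNA damage repair.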

[13] = NCI Yeast Anticancer Drug Screen. Data for the wt1 strain (AID 149);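 note: 0% = growth of vehicle-treated wt1 cultures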; details: S. cerevisiae wt1 strain (SPY 50644) growth inhibition, hits give high values
Method in brief: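 Growth inhibition read against vehicle controls after compound exposure of the wt1 yeast strain.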

[14] = NCI Yeast Anticancer Drug Screen. Data for the rad50EPP+ strain (AID 151);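 note: 0% = growth of vehicle-treated control cultures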; details: S. cerevisiae rad50 mutant strain, hits give high values
Method in brief: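 Genetically defined yeast (rad50EPP+, DNA damage repair alteration) is grown with compound, and inhibition of growth is expressed relative to vehicle-treated controls.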

[15] = NCI Yeast Anticancer Drug Screen. Data for the mgt1 strain (AID 153); details: S. cerevisiae mgt1 mutant growth inhibition, hits give high values
Method in brief: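 In the mgt1 strain, test compounds were added and growth inhibition was determined relative to vehicle-treated controls.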

[16] = NCI Yeast Anticancer Drug Screen. Data for the rad50 strain (AID 155);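 note: 0% = growth of vehicle-only cultures of the same strain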; details: S. cerevisiae rad50 strain growth inhibition, hits give high values
Method in brief: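 Readout: growth inhibition relative to vehicle-treated cultures. Compound exposure was carried out in a genetically defined yeast strain deficient in DNA damage repair.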

[17] = at 5.0 µM (retest, dose inferred, filed as 0.5)
[18] = at 50.0 µM (retest, dose inferred, filed as 5.0)

Measured: growth inhibition

O=C1C=C(Br)C(=O)c2ccccc21
inactive: [1]; [17] 39% | [2]; at 1.2 µM 10% | [2]; at 3.7 µM 24% | [3]; [17] 57% | [4]; at 1.2 µM 5% | [4]; at 3.7 µM 9% | [4]; at 11.0 µM 47% | [5]; [17] 5% | [6]; at 1.2 µM 22% | [6]; at 3.7 µM 44% | [7]; at 1.2 µM 13% | [7]; at 3.7 µM 28% | [8]; at 1.2 µM 8% | [8]; at 3.7 µM 11% | [9]; at 1.2 µM 8% | [9]; at 3.7 µM 19% | [10]; [17] 53% | [11]; at 1.2 µM 5% | [11]; at 3.7 µM 11%
active: [1]; at 11.0 µM 97% | [1]; at 33.0 µM 99% | [1]; [18] 99% | [1]; at 50.0 µM 99.2% | [1]; at 100.0 µM 99% | [2]; at 11.0 µM 98% | [2]; at 33.0 µM 99% | [2]; at 100.0 µM 99% | [3]; [18] 99% | [3]; at 50.0 µM 99.2% | [4]; at 33.0 µM 99% | [4]; at 100.0 µM 99% | [5]; [18] 99% | [5]; at 50.0 µM 99.1% | [6]; [17] 86% | [6]; at 11.0 µM 99% | [6]; at 33.0 µM 99% | [6]; [18] 99% | [6]; at 50.0 µM 99% | [6]; at 100.0 µM 99% | [7]; at 11.0 µM 90% | [7]; at 33.0 µM 99% | [7]; at 100.0 µM 99% | [8]; at 11.0 µM 98% | [8]; at 33.0 µM 99% | [8]; at 100.0 µM 99% | [9]; at 11.0 µM 93% | [9]; at 33.0 µM 99% | [9]; at 100.0 µM 99% | [10]; [18] 99% | [10]; at 50.0 µM 99.1% | [11]; at 11.0 µM 82% | [11]; at 33.0 µM 99% | [11]; at 100.0 µM 98%

CC(C)(CN1CCCCC1)C(=O)CC(SCCS(=O)(=O)O)c1ccccc1 (stereo unspecified)
active: [5]; [17] 72%
inactive: [12]; at 1.2 µM 6% | [12]; at 3.7 µM 4% | [12]; at 11.0 µM 25% | [12]; at 33.0 µM 34% | [12]; at 100.0 µM 18% | [13]; at 1.2 µM -63% | [13]; at 3.7 µM 1% | [13]; at 11.0 µM 0% | [13]; at 33.0 µM 4% | [13]; at 100.0 µM 10% | [14]; at 1.2 µM 1% | [14]; at 3.7 µM 0% | [14]; at 11.0 µM -1% | [14]; at 33.0 µM -1% | [14]; at 100.0 µM -5% | [15]; at 1.2 µM 1% | [15]; at 3.7 µM 5% | [15]; at 11.0 µM 6% | [15]; at 33.0 µM 8% | [15]; at 100.0 µM 12% | [16]; at 1.2 µM 1% | [16]; at 3.7 µM 4% | [16]; [17] 10% | [16]; at 11.0 µM 8% | [16]; at 33.0 µM 14% | [16]; [18] 7% | [16]; at 50.0 µM 9.6% | [16]; at 100.0 µM 11% | [1]; at 1.2 µM -1% | [1]; at 3.7 µM -4% | [1]; [17] 11% | [1]; at 11.0 µM 0% | [1]; at 33.0 µM 9% | [1]; [18] -3% | [1]; at 50.0 µM -12.1% | [1]; at 100.0 µM 8% | [2]; at 1.2 µM 3% | [2]; at 3.7 µM 9% | [2]; at 11.0 µM 17% | [2]; at 33.0 µM 31% | [2]; at 100.0 µM 39% | [3]; [17] 17% | [3]; [18] 1% | [3]; at 50.0 µM -2% | [4]; at 1.2 µM -6% | [4]; at 3.7 µM 0% | [4]; at 11.0 µM 8% | [4]; at 33.0 µM 15% | [4]; at 100.0 µM 31% | [5]; [18] 69% | [5]; at 50.0 µM 46.3% | [6]; at 1.2 µM -1% | [6]; at 3.7 µM -6% | [6]; [17] 19% | [6]; at 11.0 µM -1% | [6]; at 33.0 µM 5% | [6]; [18] 32% | [6]; at 50.0 µM 12.1% | [6]; at 100.0 µM 13% | [7]; at 1.2 µM 0% | [7]; at 3.7 µM 2% | [7]; at 11.0 µM 5% | [7]; at 33.0 µM 11% | [7]; at 100.0 µM 15% | [8]; at 1.2 µM 0% | [8]; at 3.7 µM 2% | [8]; at 11.0 µM 3% | [8]; at 33.0 µM 6% | [8]; at 100.0 µM 13% | [9]; at 1.2 µM 3% | [9]; at 3.7 µM 6% | [9]; at 11.0 µM 7% | [9]; at 33.0 µM 19% | [9]; at 100.0 µM 22% | [10]; [17] 17% | [10]; [18] -1% | [10]; at 50.0 µM 5.05% | [11]; at 1.2 µM 10% | [11]; at 3.7 µM 11% | [11]; at 11.0 µM 16% | [11]; at 33.0 µM 26% | [11]; at 100.0 µM 37%
